Source: PubChem
Only some compounds are listed: those with a hit (about 3.5% of all), similar ones and a draw of the others.
MITF inh: human MITF inhibition, primary screen. O75030. AlphaScreen MITF homodimerization, bead proximity signal. inhibition, % at 2.6 µM. hit rate 0.91% among 650,000; in the data active = inhibition above about 50%;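 also: 0% = vehicle wells with protein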
TEAD-YAP block: TEAD-YAP interaction inhibition; HEK-TIYL cells, TEAD-Gal4/YAP UAS-luciferase luminescence; inhibition, % at 9.12 µM; hit rate 1.4% among 640,000; AID 1259422; in the data active = inhibition above about 32%;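 also: 0% = median of test compound wells and 100% = reference inhibitor wells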
GPR151 ag: activates the human receptor GPR151. hit rate 1% among 650,000. Q8TDV0. activation, % at 11.2 µM. PathHunter beta-arrestin GPR151 cells, luminescence. AID 1508602; in the data active = activation above about 4.9%;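 also: 0% = median of compound wells and 100% = cells with positive control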
FBW7 activator: human FBW7 E3 ligase activation, primary screen | Q969H0 | AlphaScreen FBW7–phospho-cyclin E peptide binding, activator screen | normalized activity (activation), % at 26.1 µM | hit rate 0.13% among 650,000 | AID 1259310; in the data active = normalized activity above about 1.9%;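 also: purified mutant Fbw7 with reduced substrate affinity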
GPR151 confirm: confirmation of human GPR151 activators. shares compounds with GPR151 ag. GPR151 PathHunter beta-arrestin cells, luminescence, 90 min; % of EA-reagent control over plate median. activation, % at 11.2 µM. 6,700 tested, under 10 active;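 active = mean percent activation across replicates above the confirmation screen cutoff of 4.91%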
GPR119 counter: counter-screen for GPR151 activators: effect on human GPR119; shares compounds with GPR151 ag; GPR119 PathHunter beta-arrestin cells, luminescence, 90 min; 0 = compound-well median, 100 = enzyme-acceptor control; activation, % at 11.2 µM; hit rate 0.3% among 6,700;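 active = mean percent activation in the counterscreen above 29.09%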;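 also: counterscreen on off-target GPR119 to flag nonselective hits from the GPR151 activator screen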
Target sequence (Q8TDV5 whole entry, looked up): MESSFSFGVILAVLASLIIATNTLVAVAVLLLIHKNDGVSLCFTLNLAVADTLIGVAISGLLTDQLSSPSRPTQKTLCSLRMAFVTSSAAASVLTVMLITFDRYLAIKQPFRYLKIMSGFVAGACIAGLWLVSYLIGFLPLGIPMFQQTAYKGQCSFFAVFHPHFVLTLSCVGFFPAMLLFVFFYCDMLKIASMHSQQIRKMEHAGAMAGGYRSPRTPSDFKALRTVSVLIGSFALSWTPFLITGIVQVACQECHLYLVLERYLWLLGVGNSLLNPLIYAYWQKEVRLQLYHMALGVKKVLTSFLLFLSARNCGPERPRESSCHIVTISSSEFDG
The depositor's hits bear a star; · = no result shown; ! = a repeat was not active.

SMILES	MITF inh	TEAD-YAP block	GPR151 ag	FBW7 activator	GPR151 confirm	GPR119 counter
Cc1ccc(C(=O)Nc2sc3c(c2C(N)=O)CCN(Cc2ccccc2)C3)cc1	0	8	2	0	·	·
CCOc1ccc2nc(SCC(=O)Nc3ccc4c(c3)OCCO4)c(C#N)cc2c1	5	5	6.4*	0	0	-10
CCCCOc1ccc(NC(=O)C(=O)NC(C)C)cc1	-12	7	5.6*	0	0	0
O=C(Nc1ccc2c(c1)OCO2)c1ccnc(NCCN2CCOCC2)c1	7	-18	7.1*	0	0	-7
CCn1nc(C)c(CNCc2cn[nH]c2-c2ccc(OC)c(F)c2)c1C	10	7	5.4*	0	0	-5
Cc1ccc(CNC(=O)c2nnc(Cc3cccc(Cl)c3)o2)cc1	-2	3	7.4*	0	0	5
CC(=O)C(C)n1c(CN2CCCC(C)C2)nc2c1c(=O)n(C)c(=O)n2C (stereo not given)	-13	3	0	0	·	·
CN(C)CCCOc1nn(Cc2ccccc2)c2ccccc12	0	-10	6.2*!	0	1	-5
COc1cccc(C(=O)/C=C/Nc2cc(OC)ccc2OC)c1	9	-42	1	0	·	·
COc1ccc(Cc2nnc(N/N=C/c3cccc([N+](=O)[O-])c3)[nH]c2=O)cc1OC	-9	-1	-1	0	·	·
CN1CSC2=C(C#N)C(c3cccc(OCc4ccccc4)c3)CC(=O)N2C1 (stereo not given)	8	-4	8.7*	0	0	-7
CC(C)N(CCNC(=O)c1cccc(-c2ccc3c(ccn3C)c2)n1)C(C)C	-9	9	12*	2.2*	1	4
COc1ccccc1N1C(=O)/C(=C2/C(=O)N(C(C)=O)c3ccccc32)SC1=S	23	-5	6.5*	0	-2	-9
CC(CCc1ccccc1)NC(=O)Cn1nc(Cc2ccncc2)c2ccccc2c1=O (stereo not given)	20	-3	5.8*	0	2	4
O=C(NC1CC1)c1ccc(-c2ccc(C(=O)Nc3ccccc3)s2)cc1	-13	-13	-1	1	·	·
COC(=O)CC(NC1CCN(c2ccc(CC(=O)N3CCCC3)cc2)CC1)C(=O)OC (stereo not given)	8	-10	6.1*	0	1	23
O=C(Cn1c(=O)[nH]c2ccccc2c1=O)NCc1ccc2c(c1)OCO2	2	-18	4	0	·	·
Cc1c(NC(=O)C(C)N2C(=O)C3C4CCC(C4)C3C2=O)ccc(Br)c1Cl (stereo not given)	14	3	13*	1	0	2
CC(C)c1ccc(N2CC(O)=C(c3nc4ccccc4[nH]3)C2=N)cc1	10	-9	7.9*	0	0	-2
CC(=O)Nc1ccc(Nc2cc(N3CCCC3CO)ncn2)cc1 (stereo not given)	-2	-19	5.2*	0	1	-9
N=C1/C(=C/c2cn(Cc3ccc4c(c3)OCO4)c3ccccc23)C(=O)N=C2SC=CN12	7	12	2	0	·	·
Cc1cccc(CS(=O)(=O)CC2Nc3ccc(C(=O)N4CCN(c5cccc(C(F)(F)F)c5)CC4)cc3NC2=O)c1 (stereo not given)	13	1	5.2*	0	0	3
Cc1ccccc1-c1cnnc(NCC2COCCO2)n1 (stereo not given)	3	-1	7.4*	0	1	2
O=C1C(=Cc2ccccc2I)C(=O)c2ccccc21	-3	-1	0	0	·	·
FC(F)(F)c1ccc(Cn2cnc3c(NC4CCN(Cc5ccccc5)CC4)nc(Nc4ccc(C(F)(F)F)cc4)nc32)cc1	5	-5	5.9*	0	-1	-8
SMILES	MITF inh	TEAD-YAP block	GPR151 ag	FBW7 activator	GPR151 confirm	GPR119 counter
CCCOc1ccc(OCC(=O)O)cc1	-5	9	-1	0	·	·
CCCOc1ccc(/C(O)=C2/C(=O)C(=O)N(CCN(C)C)C2c2ccc(F)cc2)c(C)c1 (stereo not given)	11	9	-1	1	·	·
O=c1cc(CSc2nnnn2-c2ccc(O)cc2)nc2sc3ccccc3n12	15	8	0	0	·	·
Nc1ncnc(Nc2ccc(Br)cc2)n1	10	-4	-2	0	·	·
COCCCn1c(=O)[nH]c2ncc(-c3ccccc3)nc21	-5	9	-1	-1	·	·
Cc1c(C(=O)Nc2ccc(Oc3ccccc3)cc2)sc2ncn(CC(=O)N3CC(C)CC(C)C3)c(=O)c12 (stereo not given)	4	5	3	0	·	·
COC(=O)c1cc(C(=O)OCc2csc(-c3ccccc3)n2)cc([N+](=O)[O-])c1	16	-5	-1	0	·	·
